From PubChem BioAssay (Tox21)
Results filed as inconclusive are left out. Entries that show only a call come without a potency. The source made the active and inactive calls. Calls come from the whole dose curve; as a rule, active = well fitted curve in the direction sought with a large enough effect in the repeat runs; inconclusive = weak or mixed curves; inactive = no such curve, though single readings can be large; an effect the other way counts as inactive or inconclusive.

What was measured:
[1] = molecular target: Voltage-gated inwardly rectifying potassium channel KCNH2 (Homo sapiens) (UniProt Q12809); test: Human Ether-a-go-go-Related Gene (hERG) channel small molecule antagonists: fluorescence cell-based qHTS assay (AID 1671200);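 note: hERG-expressing U2OS cells given a thallium stimulus after FluxOR II dye loading; series mostly up to about 77 µM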
Procedure, shortened: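 First, 1000 cells per well are seeded and cultured overnight at 37 C. Next, FluxOR II dye is loaded for 1 h at room temperature, protected from light. After 10 more minutes, stimulus is added and fluorescence is read.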

[2] = molecular target: Cytochrome P450 3A4 (Homo sapiens) (UniProt P08684); test: Cytochrome P450 Family 3 Subfamily A Member 4 (CYP3A4) small molecule antagonists: luciferase reporter qHTS assay (AID 1671201); note: potency is the fitted concentration of half-maximal effect
Procedure, shortened: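 Enzyme and proluciferin substrate are mixed with test chemicals for 10 min, then NADPH regeneration system drives turnover for 1 h at room temperature. A detection reagent halts the reaction; luminescence after 20 min gives relative activity.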
Note: nearly all actives have a fitted effect of over 50% in size.

Sequence of Cytochrome P450 3A4 (Homo sapiens) (P08684 whole entry, looked up): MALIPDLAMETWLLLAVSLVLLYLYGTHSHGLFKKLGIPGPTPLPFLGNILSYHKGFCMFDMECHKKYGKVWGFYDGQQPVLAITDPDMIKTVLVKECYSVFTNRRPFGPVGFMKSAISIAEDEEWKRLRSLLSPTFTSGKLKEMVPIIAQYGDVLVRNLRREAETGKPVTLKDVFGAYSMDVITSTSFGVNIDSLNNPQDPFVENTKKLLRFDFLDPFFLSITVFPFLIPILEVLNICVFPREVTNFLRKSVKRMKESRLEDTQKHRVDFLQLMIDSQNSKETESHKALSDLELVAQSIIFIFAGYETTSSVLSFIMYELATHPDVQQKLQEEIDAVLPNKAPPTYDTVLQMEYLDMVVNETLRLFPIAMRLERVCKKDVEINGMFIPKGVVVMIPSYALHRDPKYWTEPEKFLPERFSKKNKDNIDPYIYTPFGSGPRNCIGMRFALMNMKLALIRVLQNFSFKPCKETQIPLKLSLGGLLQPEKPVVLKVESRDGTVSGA
Sequence of Voltage-gated inwardly rectifying potassium channel KCNH2 (Homo sapiens) (Q12809 whole entry, looked up): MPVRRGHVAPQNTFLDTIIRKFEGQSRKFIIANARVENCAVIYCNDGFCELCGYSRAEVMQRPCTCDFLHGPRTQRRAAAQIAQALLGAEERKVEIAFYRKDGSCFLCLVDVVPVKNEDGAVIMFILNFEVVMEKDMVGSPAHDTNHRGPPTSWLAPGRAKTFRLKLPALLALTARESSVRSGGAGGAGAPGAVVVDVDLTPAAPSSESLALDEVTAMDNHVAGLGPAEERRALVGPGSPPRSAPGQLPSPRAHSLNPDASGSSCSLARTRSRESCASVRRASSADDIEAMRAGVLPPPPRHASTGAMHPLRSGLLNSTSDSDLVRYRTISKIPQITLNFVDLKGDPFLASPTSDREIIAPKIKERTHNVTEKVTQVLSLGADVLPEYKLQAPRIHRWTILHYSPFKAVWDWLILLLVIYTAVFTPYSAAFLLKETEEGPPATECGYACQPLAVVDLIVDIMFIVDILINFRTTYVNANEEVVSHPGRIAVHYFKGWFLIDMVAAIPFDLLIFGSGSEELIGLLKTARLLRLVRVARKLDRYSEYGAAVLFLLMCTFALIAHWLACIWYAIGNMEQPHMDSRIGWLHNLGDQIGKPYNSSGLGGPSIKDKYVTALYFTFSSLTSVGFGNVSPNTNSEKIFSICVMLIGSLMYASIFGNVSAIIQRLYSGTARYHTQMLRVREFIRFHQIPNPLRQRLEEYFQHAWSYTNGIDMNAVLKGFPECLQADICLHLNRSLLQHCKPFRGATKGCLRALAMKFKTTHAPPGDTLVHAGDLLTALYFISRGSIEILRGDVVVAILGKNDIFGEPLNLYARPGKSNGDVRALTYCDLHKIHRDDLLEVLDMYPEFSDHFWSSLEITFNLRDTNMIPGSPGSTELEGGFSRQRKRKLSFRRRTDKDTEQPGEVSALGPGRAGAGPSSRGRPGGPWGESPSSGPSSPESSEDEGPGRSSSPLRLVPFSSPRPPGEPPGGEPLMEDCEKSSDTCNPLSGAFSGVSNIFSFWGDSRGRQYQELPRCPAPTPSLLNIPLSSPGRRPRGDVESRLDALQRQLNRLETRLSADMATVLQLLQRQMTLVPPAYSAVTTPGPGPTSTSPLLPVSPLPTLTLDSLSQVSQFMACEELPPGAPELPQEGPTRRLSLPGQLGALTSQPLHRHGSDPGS

| SMILES | Potency [1] | Potency [2] |
| --- | --- | --- |
| COc1nccnc1CC(C)C | inactive | inactive |
| CCC(=O)OCCc1ccccc1 |  | inactive |
| CC1(C)C(=O)N(CO)C(=O)N1CO | inactive | inactive |
| CC(=O)c1ccccc1N | inactive | inactive |
| CCCCCCCCCCCCCOP(=O)(O)O | inactive | inactive |
| Nc1ncnc2c1ncn2[C@@H]1O[C@H](COP(=O)(O)O)[C@@H](O)[C@H]1O |  | inactive |
| CC(C)N=C(N)/N=C(\N)Nc1ccc(Cl)cc1 |  | inactive |
| COC(=O)CC#N |  | inactive |
| Cc1cccc(Br)c1 | inactive | inactive |
| CC1CNCC(C)O1 (stereo not given) | inactive | inactive |
| C=CC(=O)OCCOCC(CC)(COCCOC(=O)C=C)COCCOC(=O)C=C | inactive | 0.932 µM (active) |
| COc1ccc(C#N)cc1 | inactive | inactive |
| CCCCCCCCCCc1ccccc1 |  | inactive |
| CCCCCCCC/C=C/CCCOC(C)=O |  | inactive |
| CC(C)(C)c1cc(/C=C2\SC(=N)NC2=O)cc(C(C)(C)C)c1O | inactive | 11.2 µM (active) |
| CCCCCCCCCCCC(=O)N(CC)CC | inactive | inactive |
| c1cc(OCC2CO2)cc(OCC2CO2)c1 (stereo not given) | inactive | 35.3 µM (active) |
| O=C(O)CCCCCCC(=O)O | inactive | inactive |
| C#CC(O)CCC (stereo not given) | inactive | inactive |
| C[Si](C)(C)Cl | inactive |  |
| CC(C)=C1CC[C@@H](C)CC1=O | inactive | inactive |
| C/C=C/CO | inactive | inactive |
| O=C(NO)c1ccccc1 | inactive | inactive |
| CC1(C)COCN1 | inactive | inactive |
| COC(=O)[C@]1(C)CCC[C@@]2(C)[C@H]1CC=C1C=C(C(C)C)CC[C@@H]12 | inactive | 35.6 µM (active) |
| COC(=O)CC(C)CCC=C(C)C (stereo not given) | inactive | inactive |
